Values joined by “and” are separate entries in the source; they are usually repeats but may differ in a detail not shown here. Identical values can stand only once. Records with an inconclusive call do not appear. More than one record can exist for a structure, and the calls need not agree. Active and inactive are the calls of the source. Unless noted, calls follow the shape of the dose curve; as a rule, active = well fitted curve in the direction sought with a large enough effect in the repeat runs; inconclusive = weak or mixed curves; inactive = no such curve, though single readings can be large; an effect the other way counts as inactive or inconclusive.

Assay [1] is described as follows: qHTS assay to identify aromatase inhibitors - cell viability counter screen (AID 743084).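 Also: cells stimulated with testosterone during compound exposure; nearly all actives have a fitted effect of over 55% in size.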 Also: potency is read from the fitted curve at half-maximal effect.
Assay [2] deals with Aryl hydrocarbon receptor (Homo sapiens) (UniProt P35869). Nature of the assay: qHTS assay to identify small molecule that activate the aryl hydrocarbon receptor (AhR) signaling pathway (AID 743085). Also: nearly all actives have a fitted effect of over 15% in size. Also: potency is read from the fitted curve at half-maximal effect.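 As to activation: HG2L7.5c1 human HepG2 liver cells with stably integrated DRE-driven firefly reporter; series mostly up to about 70 µM.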 In outline: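 AhR agonist activity is inferred from enhanced light output of a DRE-controlled firefly luciferase reporter in HepG2 cells, measured with ONE-Glo following 24 h treatment at 37C.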
Background: qHTS replaces the single test concentration by a dilution series.

A short description of assay [3]: qHTS assay to identify small molecule that activate the aryl hydrocarbon receptor (AhR) signaling pathway - cell viability counter screen (AID 743086). Also: nearly all actives have a fitted effect of over 45% in size. Also: potency is read from the fitted curve at half-maximal effect. In outline:
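HepG2-AhR-luc (HG2L7.5c1) cells, 4000/well, treated 24 h at 37 C with compound; viability measured as CellTiter-Fluor fluorescence after 30 min in the same wells as the luciferase read.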

The target of assay [4] is Peroxisome proliferator-activated receptor gamma (Homo sapiens) (UniProt P37231). In words: qHTS assay to identify small molecule antagonists of the peroxisome proliferator-activated receptor gamma (PPARg) signaling pathway (AID 743191; calls by dose curve; also: series mostly up to about 63 µM; nearly all actives have a fitted effect of over 30% in size). In outline:
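GeneBLAzer PPARg UAS-bla HEK293H cells, 5 h post-plating, exposed to compounds 17 h at 37C. LiveBLAzer B/G FRET substrate added for 1 h at room temperature; beta-lactamase reporter read by fluorescence intensity.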

A short description of assay [5]: qHTS assay to identify small molecule antagonists of the peroxisome proliferator-activated receptor gamma (PPARg) signaling pathway - cell viability counter screen (AID 743194). Also: nearly all actives have a fitted effect of over 55% in size. In outline:
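Cytotoxicity counter screen in PPARg-bla HEK293H cells, same wells as reporter assay. Compounds plus 50 nM rosiglitazone (final) for 17 h at 37 C, then viability read by CellTiter-Glo luminescence.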

Assay [6] is described as follows: qHTS assay for small molecule agonists of the antioxidant response element (ARE) signaling pathway (AID 743202; active = well fitted activation curve with a large enough effect in the signal ratio in the repeat runs, not every such curve was filed as active; the % refers to the signal ratio; also: potency is read from the fitted curve at half-maximal effect). In short, it runs like this: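 ARE-bla HepG2 cells (beta-lactamase reporter under the antioxidant response element), plated 5 hours, then exposed to compounds 16 hours at 37 C. LiveBLAzer B/G FRET substrate added for 2 hours at room temperature; fluorescence intensity read.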

The nature of assay [7]: qHTS assay for small molecule agonists of the antioxidant response element (ARE) signaling pathway - cell viability counter screen (AID 743203; calls by dose curve; also: nearly all actives have a fitted effect of over 55% in size). In outline: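 HepG2 cells carrying ARE-driven beta-lactamase; 2,000 cells/well; 5 hrs plating; compound pinned from DMSO; 16 hrs 37C/5% CO2; CellTiter-Glo added; 30 min RT; luminescence.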
The nature of assay [8]: qHTS assay for small molecule activators of the heat shock response signaling pathway - cell viability counter screen (AID 743209). Also: nearly all actives have a fitted effect of over 50% in size. Also: potency is read from the fitted curve at half-maximal effect. In short, it runs like this: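 Luminescence from CellTiter-Glo, added after the beta-lactamase FRET read, gave the viability signal. Cells were HSE-bla HeLa treated with DMSO-dissolved compounds for 5 h at 37 C following overnight plating.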

Assay [9] is described as follows: qHTS assay for small molecule activators of the heat shock response signaling pathway (AID 743210; active = well fitted activation curve with a large enough effect in the signal ratio in the repeat runs, with a control signal flat, not every such curve was filed as active; the % refers to the signal ratio; also: potency is read from the fitted curve at half-maximal effect; as to activation: series mostly up to about 63 µM). In short, it runs like this: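 HSE-bla HeLa cells (beta-lactamase reporter under heat shock response elements), plated overnight, then exposed to compounds 5 h at 37 C; LiveBLAzer B/G FRET substrate added, 2.5 h at room temperature, fluorescence intensity read.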

The target in assay [10] is Peroxisome proliferator-activated receptor gamma (Homo sapiens) (UniProt P37231). In words: qHTS assay to identify small molecule agonists of the peroxisome proliferator-activated receptor gamma (PPARg) signaling pathway (AID 743094; active = well fitted activation curve with a large enough effect in the signal ratio in the repeat runs, not every such curve was filed as active; the % refers to the signal ratio). In short, it runs like this: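 Beta-lactamase FRET fluorescence was the read-out after a 1 h room-temperature substrate step, following 17 h compound treatment at 37C of HEK293H cells expressing a UAS-driven bla reporter responsive to PPARg.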
Peroxisome proliferator-activated receptor gamma (Homo sapiens), sequence (P37231 whole entry, looked up): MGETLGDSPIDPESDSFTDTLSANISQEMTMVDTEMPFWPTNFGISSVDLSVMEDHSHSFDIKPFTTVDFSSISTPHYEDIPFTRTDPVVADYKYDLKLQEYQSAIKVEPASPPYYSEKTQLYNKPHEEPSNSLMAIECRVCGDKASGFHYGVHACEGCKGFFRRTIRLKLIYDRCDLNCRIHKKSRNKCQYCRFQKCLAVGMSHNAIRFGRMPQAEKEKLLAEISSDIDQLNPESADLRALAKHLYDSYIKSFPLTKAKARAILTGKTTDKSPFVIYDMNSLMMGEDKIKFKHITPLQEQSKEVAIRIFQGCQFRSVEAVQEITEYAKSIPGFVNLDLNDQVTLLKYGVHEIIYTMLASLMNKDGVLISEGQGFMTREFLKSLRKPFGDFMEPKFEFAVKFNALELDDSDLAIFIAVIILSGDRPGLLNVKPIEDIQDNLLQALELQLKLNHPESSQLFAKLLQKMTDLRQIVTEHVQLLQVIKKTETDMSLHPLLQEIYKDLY

Aryl hydrocarbon receptor (Homo sapiens), sequence (P35869 whole entry, looked up): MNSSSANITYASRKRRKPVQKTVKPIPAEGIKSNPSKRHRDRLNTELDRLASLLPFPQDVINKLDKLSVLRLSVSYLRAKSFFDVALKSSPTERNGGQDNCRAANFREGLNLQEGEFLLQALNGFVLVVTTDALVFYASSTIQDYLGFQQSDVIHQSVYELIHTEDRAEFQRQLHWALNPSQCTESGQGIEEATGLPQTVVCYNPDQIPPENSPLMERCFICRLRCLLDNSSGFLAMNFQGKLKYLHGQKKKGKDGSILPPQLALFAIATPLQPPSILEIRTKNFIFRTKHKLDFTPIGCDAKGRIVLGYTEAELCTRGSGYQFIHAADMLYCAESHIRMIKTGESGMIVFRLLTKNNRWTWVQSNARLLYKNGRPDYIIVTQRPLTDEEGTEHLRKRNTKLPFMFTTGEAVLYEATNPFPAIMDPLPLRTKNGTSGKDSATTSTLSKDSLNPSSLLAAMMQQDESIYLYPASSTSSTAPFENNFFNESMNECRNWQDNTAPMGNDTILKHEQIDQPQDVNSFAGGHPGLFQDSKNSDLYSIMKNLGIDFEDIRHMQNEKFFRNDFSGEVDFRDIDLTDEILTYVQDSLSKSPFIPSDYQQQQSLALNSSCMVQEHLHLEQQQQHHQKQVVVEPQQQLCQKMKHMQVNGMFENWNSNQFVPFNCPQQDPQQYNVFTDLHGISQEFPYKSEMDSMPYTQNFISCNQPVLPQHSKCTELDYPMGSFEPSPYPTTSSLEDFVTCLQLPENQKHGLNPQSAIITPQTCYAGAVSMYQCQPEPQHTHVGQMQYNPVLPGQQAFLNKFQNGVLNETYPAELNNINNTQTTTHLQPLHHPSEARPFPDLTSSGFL

`CCOc1ccc(O)cc1`: the Potency result in assay [1], in assay [2], in assay [3], in [4], in assay [5] and in [7] was “inactive” in each case. For the same compound, the Potency entry in assay [8] and in assay [9] was “inactive” in each case. Moreover, the Potency in assay [6] is 61.1 µM (active).

In the case of `CCCCCCCN`, the Potency entry in assay [1], in assay [2], in [3], in assay [5], in assay [6] and in assay [7] was “inactive” in each case. Moreover, the Potency entry in [8] is “inactive”.

Turning to `C1CCCNCCC1`, the Potency result in assay [1], in assay [2], in assay [3], in assay [5], in assay [6] and in assay [7] was “inactive” throughout. In addition, the Potency entry in assay [9] was “inactive”.

In the case of `COC(C)OC`, the Potency result in assay [1], in [2], in assay [3], in [4], in assay [5] and in [6] was “inactive” throughout. Also, the Potency entry in assay [7], in assay [8] and in [9] was “inactive” in each case.

For `O=C1OC(CN2CCOCC2)CN1/N=C/c1ccc([N+](=O)[O-])o1` (configuration not stated), the Potency result in assay [1], in assay [2], in assay [3], in assay [5], in assay [7] and in assay [8] was “inactive” throughout. Besides, in assay [9], the Potency result is “inactive”. Besides, the Potency in assay [6] is 29.8 µM (active).

Turning to `C/C=C/C=C/CO`, the Potency entry in assay [1], in [2], in assay [3], in [10], in [7] and in [8] was “inactive” throughout. Also, the Potency result in assay [9] is “inactive”.

`CC(CSC(=O)c1ccccc1)C(=O)N1C[C@@H](Sc2ccccc2)C[C@H]1C(=O)O` (some centres not stated): the Potency entry in [1], in assay [2], in assay [3], in assay [4], in assay [5] and in assay [6] was “inactive” each time. The Potency result in [7], in assay [8] and in assay [9] was “inactive” in each case.

Turning to `CN(C)c1ccc(C(c2ccccc2)c2ccc(N(C)C)cc2)cc1`, the Potency entry in assay [1], in assay [2], in assay [3], in [5], in [6] and in assay [7] was “inactive” throughout. The Potency entry in assay [8] and in [9] was “inactive” throughout.

`CC(C)(C)OCC1CO1` (configuration not stated): the Potency result in [1], in assay [2], in assay [3], in [5], in [6] and in assay [7] was “inactive” throughout. Moreover, the Potency entry in [8] and in assay [9] was “inactive” in each case.

In the case of `CC(=O)[O][Al]`, the Potency result in assay [1], in assay [2], in [3], in assay [5], in assay [6] and in assay [7] was “inactive” throughout. Also, in [8], the Potency result was “inactive”.

In the case of `CCCCOC(=O)CCCCCCCC(=O)OCCCC`, the Potency result in [1], in assay [2], in assay [3], in assay [4], in assay [5] and in [7] was “inactive” throughout. In addition, the Potency result in [8] and in [9] was “inactive” each time.

For the compound `C#CCN(C)CCCOc1ccc(Cl)cc1Cl`, the Potency entry in assay [1], in [3], in assay [4], in assay [5], in assay [7] and in [8] was “inactive” throughout. The Potency result in assay [9] is “inactive”. The Potency is 23.7 µM (active) in [2] and 15 µM (active) in assay [6].

In the case of `CC(=O)[O][Al][O]C(C)=O`, the Potency entry in assay [1], in assay [2], in [3], in assay [5], in assay [6] and in assay [7] was “inactive” each time. Further, the Potency result in [8] was “inactive”.

As to `Nc1ncn([C@H]2C[C@H](O)[C@@H](CO)O2)c(=O)n1`, the Potency result in assay [1], in assay [2], in assay [3], in assay [5], in [6] and in [7] was “inactive” in each case. For the same compound, the Potency result in [8] was “inactive”.

For `CC(=O)OC[C@H]1O[C@@H](n2ncc(=O)[nH]c2=O)[C@H](OC(C)=O)[C@@H]1OC(C)=O`, the Potency result in [1], in assay [2], in assay [3], in assay [5], in assay [6] and in assay [7] was “inactive” each time. The Potency result in assay [8] and in [9] was “inactive” each time.

In the case of `O=C(c1ccc(F)cc1)C1CCN(CCn2c(=S)[nH]c3ccccc3c2=O)CC1`, the Potency entry in assay [1], in assay [2], in assay [3], in assay [4], in assay [5] and in [7] was “inactive” in each case. Moreover, the Potency in assay [9] was 19.6 µM (active).

With `C=CC(=O)OCCOc1ccccc1`, the Potency entry in assay [1], in [2], in assay [3], in assay [5], in assay [6] and in assay [7] was “inactive” each time. Further, the Potency in assay [8] is 19.5 µM (active).

Regarding `Cc1cc(C(=O)O)ccc1[N+](=O)[O-]`, the Potency result in assay [1], in assay [2], in assay [3], in assay [4], in assay [5] and in assay [6] was “inactive” each time. Also, the Potency entry in assay [7], in assay [8] and in assay [9] was “inactive” throughout.

For `CC/C=C\CCOC(=O)CC`, the Potency entry in [1], in [2], in assay [3], in assay [5], in [6] and in assay [7] was “inactive” throughout. For the same compound, the Potency entry in assay [8] and in assay [9] was “inactive” each time.

`C[C@@H](c1ncncc1F)C(O)(Cn1cncn1)c1ccc(F)cc1F` (some centres not stated): the Potency entry in assay [1], in [2], in assay [3], in assay [5], in assay [6] and in assay [7] was “inactive” in each case. Besides, the Potency result in [8] and in assay [9] was “inactive” in each case.

As to `COc1cc(C(=O)OCCCN2CCCN(CCCOC(=O)c3cc(OC)c(OC)c(OC)c3)CC2)cc(OC)c1OC`, the results for the Potency in assay [1] and in assay [6] were 8.41 µM (active) and 11.9 µM (active), respectively. The Potency entry in assay [2], in assay [3], in [5], in [7], in assay [8] and in assay [9] was “inactive” each time.

Consider `CC(C)(CO)[N+](=O)[O-]`, for which the Potency entry in [1], in assay [2], in assay [3], in [5], in assay [6] and in assay [7] was “inactive” throughout. Moreover, the Potency entry in assay [8] and in assay [9] was “inactive” throughout.

On to `C=CCOc1ccccc1OCC(O)CNC(C)C` (configuration not stated), for which the Potency result in assay [1], in [2], in [3], in assay [5], in assay [6] and in [7] was “inactive” each time. Besides, the Potency result in assay [8] and in assay [9] was “inactive” in each case.

In the case of `COc1ccc(S(=O)(=O)N2C(=O)[C@@](c3ccccc3OC)(N3C[C@H](O)C[C@H]3C(=O)N(C)C)c3cc(Cl)ccc32)c(OC)c1`, the Potency in assay [1] and in assay [3] was 30.6 µM (active) throughout. The Potency result in assay [2], in assay [10], in assay [8] and in [9] was “inactive” in each case.

Turning to `CC(=O)c1cccc([N+](=O)[O-])c1`, the Potency entry in assay [1], in assay [2], in [3], in [4], in [5] and in assay [6] was “inactive” in each case. The Potency entry in assay [7], in assay [8] and in assay [9] was “inactive” in each case.

On to `Nc1c(CC(=O)O)cccc1C(=O)c1ccc(Br)cc1`, for which the Potency result in [1], in assay [2], in [3], in [5], in assay [6] and in assay [8] was “inactive” each time.

For `CC1=CC[C@H](C(C)C)C=C1`, the Potency result in assay [1], in assay [2], in [3], in [5], in [7] and in assay [8] was “inactive” throughout. Moreover, the Potency result in assay [9] is “inactive”. Besides, in [6], the Potency was 54.5 µM (active).

Take `OCc1cc(C(O)CNCCCCCCOCCCCc2ccccc2)ccc1O` (configuration not stated): the Potency in [1] was 11.9 µM (active) and 9.44 µM (active); in assay [2], 26.6 µM (active) and inactive; in [3], 26.6 µM (active) and 13.3 µM (active). Besides, the Potency entry in assay [4], in [5], in assay [8] and in [9] was “inactive” each time.
